Consider 14 compounds from PubChem BioAssay.

Activity calls are given as the source filed them.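 How the source made its calls, unless noted: active means fluorescence slope after compound addition differing from the mean of all screened samples at 99.7% confidence, in either direction; inactive means the rest.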

Assay [1] in a line: inhibitors of TNFa-induced NFkB p65 translocation, primary screen, imaging, HUVEC, MLSMR starter and 10KST1 sets (AID 438;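 active means inhibition above 20% together with a positive visual image hit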;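 further: compound added about 3h40 before a 20 min TNFalpha stimulation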;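 on inhibition: signal is the nuclear over cytoplasmic p65 intensity ratio per well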). The conditions noted are these: HUVEC TNFa-induced p65 nuclear translocation; cell count: measured here: nuclei count (cytotoxicity indicator), at 2.08 µM; inhibition: at 2 µM, stronger effect = higher value, 0% TNFa-plus-vehicle, 100% no-TNFa wells.
A short description of assay [2]: inhibitors of mutant huntingtin aggregation, primary screen, imaging, exon1htt(103Q)mCFP cells, high-content imaging (AID 483;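 active means visual image review flags a hit and inhibition of aggregation exceeds 20%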;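 further: compound exposure lasted 3 days before fixation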;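 on nuclei count: percent of the per-plate median nuclei count of sample wells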). The conditions noted are these: exon1htt(103Q)mCFP cell line, aggregate imaging, at 2 µM; inhibition of aggregation: stronger effect = higher value; nuclei count: measured here: cell count, toxicity.
Assay [3] in a line: inhibitors of E-selectin induction by TNFa, primary screen, imaging, HUVEC, immunofluorescence, MLSMR starter and 10KST1 sets (AID 487;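 active means visually confirmed hit in the image check and inhibition above 20%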;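 on inhibition: signal is fraction of cell area covered by stained E-selectin grains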;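 on nuclei count: 100% = median nuclei count of all wells on the same plate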). The conditions noted are these: HUVEC TNFalpha-induced E-selectin immunofluorescence imaging, at 2 µM; inhibition: stronger effect = higher value; nuclei count: measured here: cell number, toxicity.
In assay [4] the target is Voltage-gated potassium channel subunit beta-2 (Rattus norvegicus) (UniProt P62483). The assay can be described thus: KvBeta enzyme negative modulators, primary screen, biochemical, NADPH fluorescence (AID 622;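 active means fluorescence slope higher than the sample average by over 3 SD, cut at about -0.22 in these data, passing the limit was not always enough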;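 further: slope of raw intensity against log time taken from 70 to 1610 s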). The conditions noted are these: recombinant KvBeta, 4-cyanobenzaldehyde reduction, at 10 µM, stronger effect = higher value.
Chain of Voltage-gated potassium channel subunit beta-2 (Rattus norvegicus) (P62483 whole entry, looked up): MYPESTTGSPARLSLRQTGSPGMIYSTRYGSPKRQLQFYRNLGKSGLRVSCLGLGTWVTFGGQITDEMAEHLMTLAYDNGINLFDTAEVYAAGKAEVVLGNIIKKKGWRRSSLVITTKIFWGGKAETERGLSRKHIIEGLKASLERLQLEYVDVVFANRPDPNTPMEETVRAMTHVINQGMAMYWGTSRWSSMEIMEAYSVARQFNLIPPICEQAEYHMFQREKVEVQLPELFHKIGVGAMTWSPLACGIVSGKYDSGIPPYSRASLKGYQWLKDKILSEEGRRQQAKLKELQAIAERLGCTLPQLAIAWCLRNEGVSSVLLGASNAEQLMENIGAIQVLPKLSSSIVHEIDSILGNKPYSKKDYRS
Assay [5] shares this target. The assay can be described thus: KvBeta positive modulators, primary screen, biochemical, NADPH fluorescence (AID 623;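 active means NADPH fluorescence slope more negative than the mean of all samples by about 3 SD, 99.7% confidence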;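 further: fluorescence intensity change per second fitted from 20 to 320 s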). The conditions noted are these: Recombinant KvBeta, NADPH fluorescence decrease slope, 10 min; at 10 µM; stronger effect = lower value.
Assay [6] concerns the target Alpha-2C adrenergic receptor (Homo sapiens) (UniProt P18825). Briefly: modulators of alpha2C/GIRK thallium flux, primary screen, cell-based, HEK293 alpha2C/GIRK1/2 (AID 624).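 Further: slope of fluorescence ratio to pre-addition baseline per second over 15 to 24 s.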 The conditions noted are these: thallium flux BTC fluorescence, at 10 µM, actives lie on both sides.
The nature of assay [7]: inhibitors of Sendai virus-induced IRF3 signaling, primary screen, TLR/RLR signaling modifier project, cell-based, Sendai virus stimulus, luciferase, 10K MLSCN set (AID 602276;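 active means inhibition at or above 50% at 10 µM; inactive means inhibition below 50%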;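 further: firefly luciferase from ISG56 promoter only with Renilla not read in this screen; 0% = Sendai virus plus DMSO and 100% = medium plus DMSO without virus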). The conditions noted are these: HEK293 RL24 IRF3 luciferase reporter, at 10 µM, stronger effect = higher value.
Assay [8] can be described thus: inhibitors of poly I:C-induced TLR3 signaling, primary screen, cell-based, poly I:C stimulus, luciferase, 10K MLSCN set (AID 602277;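 active means inhibition of the reporter signal at or above 50%; inactive means inhibition below 50%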). The conditions noted are these: HEK293-TLR3 RL24 IRF3 luciferase reporter, at 10 µM, stronger effect = higher value.

Chain of Alpha-2C adrenergic receptor (Homo sapiens) (P18825 whole entry, looked up): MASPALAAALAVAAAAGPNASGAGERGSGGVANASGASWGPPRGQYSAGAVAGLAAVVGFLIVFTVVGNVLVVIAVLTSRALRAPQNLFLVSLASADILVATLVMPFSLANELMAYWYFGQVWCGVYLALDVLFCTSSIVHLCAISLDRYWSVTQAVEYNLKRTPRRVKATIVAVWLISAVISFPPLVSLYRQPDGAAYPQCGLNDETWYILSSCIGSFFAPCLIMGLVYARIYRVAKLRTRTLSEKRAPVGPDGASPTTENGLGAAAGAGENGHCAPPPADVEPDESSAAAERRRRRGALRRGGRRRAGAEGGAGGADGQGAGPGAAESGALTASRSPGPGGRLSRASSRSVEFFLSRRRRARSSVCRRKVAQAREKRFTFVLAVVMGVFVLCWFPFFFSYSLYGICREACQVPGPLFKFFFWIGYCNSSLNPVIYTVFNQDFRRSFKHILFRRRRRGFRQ

Take `CN(c1ccccc1)S(=O)(=O)c1ccc(C(=O)OCC(=O)N2CCOCC2)cc1`: the cell count in assay [1] came to 420. The inhibition in assay [1] is -5.7% (inactive); in assay [3] it was 0.3% (inactive); in assay [7] it was 11.4% (inactive); in assay [8], 22% (inactive). For the same compound, the inhibition of aggregation in assay [2] was 8.2% (inactive). For the same compound, the nuclei count in assay [2] came to 92.9%; in assay [3], 105%. The fluorescence slope in assay [4] was -0.583 (inactive). Further, the NADPH fluorescence slope in assay [5] is -6.4e-05 (inactive). In assay [6], the slope was 0.00565 (inactive).
On to `CCN(CC)CCCn1c(=S)[nH]c2cc(Cl)ccc2c1=O`, for which, in assay [1], the cell count is 353. Besides, the inhibition was -0.2% (inactive) in assay [1], 6.9% (inactive) in assay [3], 12.1% (inactive) in assay [7] and 21.3% (inactive) in assay [8]. The inhibition of aggregation in assay [2] was 7.4% (inactive). The nuclei count in assay [2] was 100%; in assay [3], 97.4%. For the same compound, the fluorescence slope in assay [4] is -0.514 (inactive). For the same compound, in assay [5], the NADPH fluorescence slope was -0.000206 (active). Further, in assay [6], the slope was 0.00373 (inactive).
Take `Cc1cccc(-n2ncc3c(N(CCO)CCO)ncnc32)c1`: the cell count in assay [1] is 635. The inhibition in assay [1] was 1.4% (inactive); in assay [3], -35.6% (inactive); in assay [7], -28.4% (inactive); in assay [8], -84.3% (inactive). Besides, the inhibition of aggregation in assay [2] was -5% (inactive). For the same compound, the nuclei count in assay [2] was determined as 53.9%; in assay [3], 125%. In assay [4], the fluorescence slope is -0.513 (inactive). Further, in assay [5], the NADPH fluorescence slope was -1.8e-05 (inactive). In assay [6], the slope is 0.00728 (inactive).
For the compound `COC(=O)c1ccccc1NC(=O)C1CC(=O)N(c2ccccc2)C1` (centres undefined), the cell count in assay [1] was 576. Also, the inhibition is -5.8% (inactive) in assay [1], -18.1% (inactive) in assay [3], 10.2% (inactive) in assay [7] and 6.98% (inactive) in assay [8]. In addition, the inhibition of aggregation in assay [2] was 13.9% (inactive). Besides, the nuclei count in assay [2] turned out to be 99.5%; in assay [3], 106%. Moreover, the fluorescence slope in assay [4] is -0.496 (inactive). In addition, the NADPH fluorescence slope in assay [5] was -5.9e-05 (inactive). In addition, the slope in assay [6] was 0.00531 (inactive).
Consider `NC(=O)CSc1nnc(-c2cc3ccccc3o2)n1Cc1ccccc1`, for which the cell count in assay [1] came out at 426. Further, the inhibition is 6.3% (inactive) in assay [1], -33% (inactive) in assay [3], 19.8% (inactive) in assay [7] and 18.4% (inactive) in assay [8]. In addition, the inhibition of aggregation in assay [2] is -2.8% (inactive). Also, the nuclei count in assay [2] was determined as 101%; in assay [3], 129%. Moreover, in assay [4], the fluorescence slope was -0.272 (inactive). The NADPH fluorescence slope in assay [5] is 1.6e-05 (inactive). Moreover, in assay [6], the slope was 0.003 (inactive).
Turning to `CCCCC(=O)Nc1ccc(NC(=O)C2CC2)nc1`, the cell count in assay [1] was 558. In addition, the inhibition in assay [1] was 19.2% (inactive); in assay [3] it was 22.7% (inactive); in assay [7], 3.06% (inactive); in assay [8], -2.76% (inactive). For the same compound, the inhibition of aggregation in assay [2] was 16% (inactive). For the same compound, the nuclei count worked out at 67.6% in assay [2] and 94.2% in assay [3]. Moreover, the fluorescence slope in assay [4] was -0.474 (inactive). The NADPH fluorescence slope in assay [5] was -6e-05 (inactive). The slope in assay [6] was 0.00505 (inactive).
Consider `C=C(C)COc1ccc(-c2n[nH]c(C)c2-c2ccccc2)c(O)c1`, for which the cell count in assay [1] amounted to 456. Also, the inhibition was -8% (inactive) in assay [1], 0.8% (inactive) in assay [3], -6.65% (inactive) in assay [7] and 11.2% (inactive) in assay [8]. Moreover, the inhibition of aggregation in assay [2] is 3.7% (inactive). The figures for the nuclei count in assay [2] and in assay [3] were 99.2% and 81.8%, respectively. The fluorescence slope in assay [4] was -0.46 (inactive). In assay [5], the NADPH fluorescence slope is -3.2e-05 (inactive). Besides, in assay [6], the slope is 0.00246 (inactive).
As to `O=c1c2cc(N3CCOCC3)ccc2[nH]c(=S)n1CCCN1CCCCC1`, the cell count in assay [1] came out at 522. The inhibition was 6.2% (inactive) in assay [1], -2.6% (inactive) in assay [3], -10.1% (inactive) in assay [7] and 23.3% (inactive) in assay [8]. In assay [2], the inhibition of aggregation was -8.5% (inactive). Also, the nuclei count in assay [2] was determined as 121%; in assay [3] it was 106%. Besides, the fluorescence slope in assay [4] was -0.0837 (active). In addition, the NADPH fluorescence slope in assay [5] is 8.7e-06 (inactive). For the same compound, the slope in assay [6] was 0.00508 (inactive).
As for `COc1cccc(N2CCN(C(=O)C3C4C=CC5(CN(Cc6ccccc6Cl)C(=O)C35)O4)CC2)c1` (centres undefined), in assay [1], the cell count is 606. Besides, the inhibition was -11.6% (inactive) in assay [1], -66.5% (inactive) in assay [3], -0.268% (inactive) in assay [7] and 13.1% (inactive) in assay [8]. Besides, the inhibition of aggregation in assay [2] is -3% (inactive). Besides, the nuclei count came out at 58.2% in assay [2] and 123% in assay [3]. Besides, in assay [4], the fluorescence slope is -0.402 (inactive). Besides, in assay [5], the NADPH fluorescence slope is -3.2e-05 (inactive). The slope in assay [6] was 0.00266 (inactive).
For `COc1cccc(C(=O)CN2CCC(NC(=O)NC3CCCCC3)CC2)c1`, the cell count in assay [1] was found to be 513. Moreover, the inhibition in assay [1] was -25.5% (inactive); in assay [3], -26.9% (inactive); in assay [7], 7.64% (inactive); in assay [8] it was -12.8% (inactive). Moreover, the inhibition of aggregation in assay [2] is 10.5% (inactive). Also, the nuclei count in assay [2] came out at 51.6%; in assay [3], 114%. In addition, in assay [4], the fluorescence slope was -0.393 (inactive). For the same compound, the NADPH fluorescence slope in assay [5] is -3.8e-05 (inactive). Further, in assay [6], the slope is 0.00349 (inactive).
For `Cc1nnc(SCc2ccccc2)n1N`, the cell count in assay [1] was determined as 465. Further, the inhibition in assay [1] is 2.9% (inactive); in assay [3] it was -16.8% (inactive); in assay [7] it was 16.3% (inactive); in assay [8], 16.6% (inactive). Besides, in assay [2], the inhibition of aggregation is -11.7% (inactive). The nuclei count was 101% in assay [2] and 119% in assay [3]. For the same compound, the fluorescence slope in assay [4] was -0.494 (inactive). In addition, in assay [5], the NADPH fluorescence slope is -4.1e-05 (inactive). Moreover, the slope in assay [6] is 0.00525 (inactive).
Consider `Cc1cc(NC(=O)COC(=O)C2COc3ccccc3O2)no1` (centres undefined), for which, in assay [1], the cell count was determined as 734. The inhibition in assay [1] is -5.3% (inactive); in assay [3], -15.9% (inactive); in assay [7], 7.14% (inactive); in assay [8], 12.6% (inactive). Besides, in assay [2], the inhibition of aggregation is -24.5% (inactive). Further, the values for the nuclei count in assay [2] and in assay [3] were 106% and 103%, respectively. Also, the fluorescence slope in assay [4] is -0.407 (inactive). Besides, the NADPH fluorescence slope in assay [5] was -7.6e-05 (inactive). The slope in assay [6] is 0.00343 (inactive).
On to `CC(c1ccco1)N(Cc1ccco1)C(=O)Nc1ccccc1` (centres undefined), for which the cell count in assay [1] came to 511. In addition, the inhibition in assay [1] is 1% (inactive); in assay [3], -45.1% (inactive); in assay [7], -3.9% (inactive); in assay [8], -21.4% (inactive). Also, the inhibition of aggregation in assay [2] is 13.9% (inactive). Also, the results for the nuclei count in assay [2] and in assay [3] were 90.3% and 97.5%, respectively. The fluorescence slope in assay [4] was -0.574 (inactive). In addition, the NADPH fluorescence slope in assay [5] was 5.2e-05 (inactive). Moreover, in assay [6], the slope is 0.00511 (inactive).
Turning to `CCn1nc(C(=O)OCC(=O)N2CCc3ccccc32)c2ccccc2c1=O`, the cell count in assay [1] was determined as 301. Also, the inhibition in assay [1] was -8.8% (inactive); in assay [3], 25.7% (inactive); in assay [7] it was -3.24% (inactive); in assay [8] it was 13.2% (inactive). Moreover, the inhibition of aggregation in assay [2] was 4.1% (inactive). Moreover, the nuclei count was 68.3% in assay [2] and 96.8% in assay [3]. Further, the fluorescence slope in assay [4] is -0.297 (inactive). Besides, the NADPH fluorescence slope in assay [5] is 2.7e-05 (inactive). Further, the slope in assay [6] is 0.00506 (inactive).
